# From the supplement of paper PMC11732987, “Enantioselective OTUD7B fragment discovery through chemoproteomics screening and high-throughput optimisation” (Communications Chemistry, 2025)
# Unmarked numbers belong to inactive results.
# Key:
# Assay in all cases: log2 ratio of Biotin-Ahx-Ub-VS probe labelling (fragment/DMSO); higher = less target engagement (more negative = stronger competition), active = hit call of the paper (q ≤ 0.05, log2 ratio ≤ -1)
# Conditions in all cases: compound concentration: 200 uM; treatment time: 3 h
# USP19 = target: T1, USP19 (UniProt O94966)
# T1 sequence (whole entry): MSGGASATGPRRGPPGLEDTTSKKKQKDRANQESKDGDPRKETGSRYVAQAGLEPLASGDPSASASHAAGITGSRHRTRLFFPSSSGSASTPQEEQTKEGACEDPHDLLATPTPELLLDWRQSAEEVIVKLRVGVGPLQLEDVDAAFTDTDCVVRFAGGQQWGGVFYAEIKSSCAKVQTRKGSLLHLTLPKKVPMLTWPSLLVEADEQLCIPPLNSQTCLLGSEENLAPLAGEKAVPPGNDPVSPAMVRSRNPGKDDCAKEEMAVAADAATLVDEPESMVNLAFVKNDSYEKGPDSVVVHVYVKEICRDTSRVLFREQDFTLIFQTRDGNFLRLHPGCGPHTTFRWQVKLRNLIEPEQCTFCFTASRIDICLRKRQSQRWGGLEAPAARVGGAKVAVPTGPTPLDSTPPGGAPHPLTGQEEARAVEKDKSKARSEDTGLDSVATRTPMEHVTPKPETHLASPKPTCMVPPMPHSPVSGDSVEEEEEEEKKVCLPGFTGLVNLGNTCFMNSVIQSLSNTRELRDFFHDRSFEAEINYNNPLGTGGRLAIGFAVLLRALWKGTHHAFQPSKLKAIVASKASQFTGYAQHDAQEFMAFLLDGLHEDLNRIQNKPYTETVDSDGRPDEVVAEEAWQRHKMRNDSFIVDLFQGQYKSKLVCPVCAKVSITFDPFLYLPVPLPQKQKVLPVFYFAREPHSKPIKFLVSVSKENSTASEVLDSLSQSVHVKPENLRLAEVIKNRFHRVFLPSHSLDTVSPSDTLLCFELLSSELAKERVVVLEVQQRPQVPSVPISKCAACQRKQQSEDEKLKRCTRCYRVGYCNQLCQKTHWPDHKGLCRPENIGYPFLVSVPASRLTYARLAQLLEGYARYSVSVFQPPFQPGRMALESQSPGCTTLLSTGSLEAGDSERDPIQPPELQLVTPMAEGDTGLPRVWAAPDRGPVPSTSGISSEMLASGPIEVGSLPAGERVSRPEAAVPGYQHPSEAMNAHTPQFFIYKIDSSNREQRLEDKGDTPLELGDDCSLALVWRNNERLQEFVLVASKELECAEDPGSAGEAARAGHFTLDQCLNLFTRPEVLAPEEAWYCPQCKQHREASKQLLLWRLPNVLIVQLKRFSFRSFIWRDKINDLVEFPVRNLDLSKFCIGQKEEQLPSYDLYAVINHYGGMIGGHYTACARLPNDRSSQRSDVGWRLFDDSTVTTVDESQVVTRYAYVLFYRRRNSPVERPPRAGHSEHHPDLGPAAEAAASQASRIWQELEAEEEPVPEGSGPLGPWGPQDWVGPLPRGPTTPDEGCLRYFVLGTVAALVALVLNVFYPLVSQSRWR
# Outline: (§1)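 Labelled DUBs from HEK293T lysate were NeutrAvidin-enriched, digested with LysC and trypsin, and run by diaPASEF LC-MS/MS. Before that, each 495 µg sample in Tris/CHAPS/IGEPAL buffer with protease inhibitors was treated in triplicate with fragment at 200 µM or vehicle for 3 h, then with Biotin-Ahx-Ub-VS at 0.5 µM final for 1 h. Values are average log2 ratios of fragment over vehicle by unpaired t-test, based on global-median-normalised Spectronaut label-free quantities from proteins with ≥2 unique peptides.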
# USP24 = USP24 (UniProt Q9UPU5)
# Sequence of USP24 (Q9UPU5 whole entry): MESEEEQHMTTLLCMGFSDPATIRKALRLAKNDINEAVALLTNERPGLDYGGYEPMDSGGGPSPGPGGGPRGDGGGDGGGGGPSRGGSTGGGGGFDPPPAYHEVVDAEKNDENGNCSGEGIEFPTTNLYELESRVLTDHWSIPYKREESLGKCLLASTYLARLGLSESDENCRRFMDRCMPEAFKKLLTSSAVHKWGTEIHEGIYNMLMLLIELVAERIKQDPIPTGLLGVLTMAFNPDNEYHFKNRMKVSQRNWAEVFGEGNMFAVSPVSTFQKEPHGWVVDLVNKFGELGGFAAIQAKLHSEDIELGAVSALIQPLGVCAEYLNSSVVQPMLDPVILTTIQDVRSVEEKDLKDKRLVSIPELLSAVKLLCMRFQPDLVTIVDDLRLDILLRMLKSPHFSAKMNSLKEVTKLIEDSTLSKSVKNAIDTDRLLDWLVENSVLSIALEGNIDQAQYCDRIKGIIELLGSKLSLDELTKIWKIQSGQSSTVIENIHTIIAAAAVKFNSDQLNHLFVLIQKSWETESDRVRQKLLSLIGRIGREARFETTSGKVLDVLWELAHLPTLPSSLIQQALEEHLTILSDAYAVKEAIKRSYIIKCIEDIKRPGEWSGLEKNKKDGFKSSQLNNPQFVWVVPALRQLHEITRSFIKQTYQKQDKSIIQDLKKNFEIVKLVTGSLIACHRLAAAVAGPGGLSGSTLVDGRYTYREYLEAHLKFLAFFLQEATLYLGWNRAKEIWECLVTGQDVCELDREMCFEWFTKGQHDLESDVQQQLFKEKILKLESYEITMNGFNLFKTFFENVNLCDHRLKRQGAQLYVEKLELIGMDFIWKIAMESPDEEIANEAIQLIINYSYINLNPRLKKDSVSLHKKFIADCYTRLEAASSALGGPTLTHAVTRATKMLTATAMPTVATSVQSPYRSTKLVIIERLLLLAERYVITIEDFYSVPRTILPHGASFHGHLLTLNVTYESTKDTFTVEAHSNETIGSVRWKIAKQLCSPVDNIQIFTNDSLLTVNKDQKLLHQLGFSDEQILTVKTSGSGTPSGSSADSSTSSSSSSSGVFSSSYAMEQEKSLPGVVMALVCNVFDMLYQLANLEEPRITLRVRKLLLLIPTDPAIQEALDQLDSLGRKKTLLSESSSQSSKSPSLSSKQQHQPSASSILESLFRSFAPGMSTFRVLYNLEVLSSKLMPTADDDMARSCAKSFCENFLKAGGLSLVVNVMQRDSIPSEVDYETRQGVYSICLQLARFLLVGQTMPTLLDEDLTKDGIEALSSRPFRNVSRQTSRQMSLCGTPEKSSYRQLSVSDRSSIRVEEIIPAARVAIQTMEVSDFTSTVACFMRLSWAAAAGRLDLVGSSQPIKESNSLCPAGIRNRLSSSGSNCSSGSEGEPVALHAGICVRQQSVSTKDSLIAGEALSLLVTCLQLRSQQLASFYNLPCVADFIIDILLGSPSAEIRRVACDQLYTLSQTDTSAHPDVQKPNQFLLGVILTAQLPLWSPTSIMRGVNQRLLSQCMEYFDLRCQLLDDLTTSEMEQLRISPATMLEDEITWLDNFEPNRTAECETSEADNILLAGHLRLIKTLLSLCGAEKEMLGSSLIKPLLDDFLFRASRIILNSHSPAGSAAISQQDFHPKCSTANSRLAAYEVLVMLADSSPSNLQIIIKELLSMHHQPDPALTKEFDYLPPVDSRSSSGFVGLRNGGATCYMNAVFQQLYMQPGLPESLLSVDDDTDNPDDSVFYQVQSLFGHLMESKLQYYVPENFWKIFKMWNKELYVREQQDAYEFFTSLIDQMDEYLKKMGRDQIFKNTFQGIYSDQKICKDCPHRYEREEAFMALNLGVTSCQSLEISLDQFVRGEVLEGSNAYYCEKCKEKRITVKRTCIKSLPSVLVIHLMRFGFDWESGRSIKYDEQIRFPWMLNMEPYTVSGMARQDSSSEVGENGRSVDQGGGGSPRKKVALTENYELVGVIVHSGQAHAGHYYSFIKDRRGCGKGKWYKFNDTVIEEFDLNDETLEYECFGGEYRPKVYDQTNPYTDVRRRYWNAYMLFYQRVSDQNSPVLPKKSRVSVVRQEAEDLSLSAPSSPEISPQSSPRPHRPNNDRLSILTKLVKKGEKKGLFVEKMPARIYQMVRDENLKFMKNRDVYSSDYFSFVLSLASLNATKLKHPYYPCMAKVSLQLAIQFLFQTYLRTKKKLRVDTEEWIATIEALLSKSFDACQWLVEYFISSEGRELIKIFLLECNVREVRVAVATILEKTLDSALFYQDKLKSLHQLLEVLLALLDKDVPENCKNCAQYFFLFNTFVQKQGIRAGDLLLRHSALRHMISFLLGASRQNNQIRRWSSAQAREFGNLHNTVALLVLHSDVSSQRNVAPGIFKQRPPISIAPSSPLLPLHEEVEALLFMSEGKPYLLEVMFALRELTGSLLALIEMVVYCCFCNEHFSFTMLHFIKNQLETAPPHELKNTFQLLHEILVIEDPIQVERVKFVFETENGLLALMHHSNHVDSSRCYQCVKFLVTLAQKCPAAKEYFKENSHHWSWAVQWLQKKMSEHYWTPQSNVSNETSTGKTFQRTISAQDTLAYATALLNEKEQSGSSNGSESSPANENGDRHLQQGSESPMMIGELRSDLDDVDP
# Outline: as §1
# USP25 = target: T2, USP25 (UniProt Q9UHP3)
# T2 sequence (whole entry): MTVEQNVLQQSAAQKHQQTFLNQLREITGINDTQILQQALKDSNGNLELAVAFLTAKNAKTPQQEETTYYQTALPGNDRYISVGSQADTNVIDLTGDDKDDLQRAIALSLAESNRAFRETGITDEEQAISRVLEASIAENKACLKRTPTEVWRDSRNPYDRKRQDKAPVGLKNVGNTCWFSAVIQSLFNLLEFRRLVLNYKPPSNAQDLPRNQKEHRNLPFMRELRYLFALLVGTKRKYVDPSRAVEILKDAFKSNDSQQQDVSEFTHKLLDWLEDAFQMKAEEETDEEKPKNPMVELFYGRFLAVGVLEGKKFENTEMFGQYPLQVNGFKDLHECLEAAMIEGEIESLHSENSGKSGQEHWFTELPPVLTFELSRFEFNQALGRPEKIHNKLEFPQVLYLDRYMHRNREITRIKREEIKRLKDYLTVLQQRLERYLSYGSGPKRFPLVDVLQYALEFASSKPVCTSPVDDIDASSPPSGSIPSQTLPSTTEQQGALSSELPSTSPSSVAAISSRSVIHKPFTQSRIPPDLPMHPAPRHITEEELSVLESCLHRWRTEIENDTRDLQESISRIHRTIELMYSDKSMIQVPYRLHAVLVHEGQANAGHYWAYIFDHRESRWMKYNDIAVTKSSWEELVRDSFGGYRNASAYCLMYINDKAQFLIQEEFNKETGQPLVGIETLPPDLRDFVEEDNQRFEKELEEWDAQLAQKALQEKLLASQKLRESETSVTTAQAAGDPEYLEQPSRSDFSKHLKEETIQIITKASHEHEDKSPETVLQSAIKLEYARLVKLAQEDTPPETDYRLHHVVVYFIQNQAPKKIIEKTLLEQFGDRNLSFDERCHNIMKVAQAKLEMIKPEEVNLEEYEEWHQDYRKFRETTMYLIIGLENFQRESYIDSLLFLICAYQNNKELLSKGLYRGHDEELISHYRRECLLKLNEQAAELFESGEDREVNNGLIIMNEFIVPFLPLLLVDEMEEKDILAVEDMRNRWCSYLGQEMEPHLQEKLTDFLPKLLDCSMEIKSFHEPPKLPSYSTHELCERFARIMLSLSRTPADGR
# Outline: as §1
# USP28 = target: T3, USP28 (UniProt Q96RU2)
# T3 sequence (whole entry): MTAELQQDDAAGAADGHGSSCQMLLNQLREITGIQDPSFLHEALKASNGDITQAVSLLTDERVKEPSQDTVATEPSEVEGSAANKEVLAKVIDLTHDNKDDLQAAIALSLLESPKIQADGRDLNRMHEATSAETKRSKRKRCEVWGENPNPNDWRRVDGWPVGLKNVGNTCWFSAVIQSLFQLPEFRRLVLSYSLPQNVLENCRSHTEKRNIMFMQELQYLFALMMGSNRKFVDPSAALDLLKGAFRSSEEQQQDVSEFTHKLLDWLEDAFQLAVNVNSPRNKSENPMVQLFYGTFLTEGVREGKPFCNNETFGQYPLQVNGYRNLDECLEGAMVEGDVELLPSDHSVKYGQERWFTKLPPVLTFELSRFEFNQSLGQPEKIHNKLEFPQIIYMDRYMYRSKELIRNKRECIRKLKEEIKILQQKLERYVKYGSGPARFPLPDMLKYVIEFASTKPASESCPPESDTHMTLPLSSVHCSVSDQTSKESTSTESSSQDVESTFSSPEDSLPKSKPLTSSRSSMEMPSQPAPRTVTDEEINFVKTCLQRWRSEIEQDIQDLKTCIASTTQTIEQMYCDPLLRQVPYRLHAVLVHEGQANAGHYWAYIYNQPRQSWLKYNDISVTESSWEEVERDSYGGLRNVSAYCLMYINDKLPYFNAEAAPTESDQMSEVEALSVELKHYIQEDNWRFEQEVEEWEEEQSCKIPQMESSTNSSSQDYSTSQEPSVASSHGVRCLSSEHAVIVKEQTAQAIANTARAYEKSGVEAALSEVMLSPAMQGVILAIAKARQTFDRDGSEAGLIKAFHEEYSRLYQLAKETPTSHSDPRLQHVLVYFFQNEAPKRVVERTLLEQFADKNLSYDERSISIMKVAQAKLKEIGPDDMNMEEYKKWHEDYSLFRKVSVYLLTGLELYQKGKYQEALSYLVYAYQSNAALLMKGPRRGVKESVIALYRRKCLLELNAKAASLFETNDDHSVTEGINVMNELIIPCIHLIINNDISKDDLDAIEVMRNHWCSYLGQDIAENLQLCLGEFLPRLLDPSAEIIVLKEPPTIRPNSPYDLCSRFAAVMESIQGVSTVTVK
# Outline: as §1
compound,measurement,setting,value
CN(C(=O)CCl)c1nc2ccccc2s1,log2 ratio of Biotin-Ahx-Ub-VS probe labelling,USP19,-0.126
same,log2 ratio of Biotin-Ahx-Ub-VS probe labelling,USP24,-1.2 (active)
same,log2 ratio of Biotin-Ahx-Ub-VS probe labelling,USP25,-0.235
same,log2 ratio of Biotin-Ahx-Ub-VS probe labelling,USP28,-0.444
